This passage reports binding signal results from paper PMC7862700, “An all-to-all approach to the identification of sequence-specific readers for epigenetic DNA modifications on cytosine”.

Test in all cases: DAPPL (digital affinity profiling via proximity ligation, sequencing); 10 mM Tris-HCl pH 7.5, 50 mM NaCl, 1 mM DTT, 4% glycerol, room temperature, 30 min; GST-TFs on glutathione beads, 16-mer random dsDNA library, 0.1% formaldehyde crosslink after washing; high values mean tight binding
For one test, the target named is T1, FLI1 (Homo sapiens, UniProt Q01543 1-452).
T1 sequence: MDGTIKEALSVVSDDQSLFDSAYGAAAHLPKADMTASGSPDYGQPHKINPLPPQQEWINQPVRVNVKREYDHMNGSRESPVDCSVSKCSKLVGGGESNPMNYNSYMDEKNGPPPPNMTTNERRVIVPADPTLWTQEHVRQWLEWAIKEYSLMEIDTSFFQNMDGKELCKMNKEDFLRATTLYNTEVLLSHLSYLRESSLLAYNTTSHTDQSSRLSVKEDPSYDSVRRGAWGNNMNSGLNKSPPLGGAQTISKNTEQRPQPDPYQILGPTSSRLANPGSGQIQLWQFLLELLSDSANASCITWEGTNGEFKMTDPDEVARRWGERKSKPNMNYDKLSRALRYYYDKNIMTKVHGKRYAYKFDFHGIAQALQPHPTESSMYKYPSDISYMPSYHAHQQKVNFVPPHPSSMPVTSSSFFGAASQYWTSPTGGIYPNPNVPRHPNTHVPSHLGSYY
The conditions noted are these: protein: recombinant; tags: N-terminal GST; dsDNA, one strand shown. Put shortly:
(§1)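 Beads coated with glutathione captured GST-fused human transcription factors that had been expressed in yeast, and the factors were then given DNA barcodes and pooled with a tag-only sample. The pools were incubated with 200 nmole of a random double-stranded 16-mer DNA library in Tris/NaCl/DTT/glycerol buffer for 30 min at room temperature, washed, crosslinked with 0.1% formaldehyde and proximity-ligated with BsaI/T4 ligase at 37 °C for 1 h. PCR amplification and Illumina NextSeq500 sequencing came last. Binding signal is each hexamer's read frequency for a factor divided by its frequency for the tag-only sample.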

A further test deals with T2, ELK1 (Homo sapiens, UniProt P19419 1-428).
T2 sequence: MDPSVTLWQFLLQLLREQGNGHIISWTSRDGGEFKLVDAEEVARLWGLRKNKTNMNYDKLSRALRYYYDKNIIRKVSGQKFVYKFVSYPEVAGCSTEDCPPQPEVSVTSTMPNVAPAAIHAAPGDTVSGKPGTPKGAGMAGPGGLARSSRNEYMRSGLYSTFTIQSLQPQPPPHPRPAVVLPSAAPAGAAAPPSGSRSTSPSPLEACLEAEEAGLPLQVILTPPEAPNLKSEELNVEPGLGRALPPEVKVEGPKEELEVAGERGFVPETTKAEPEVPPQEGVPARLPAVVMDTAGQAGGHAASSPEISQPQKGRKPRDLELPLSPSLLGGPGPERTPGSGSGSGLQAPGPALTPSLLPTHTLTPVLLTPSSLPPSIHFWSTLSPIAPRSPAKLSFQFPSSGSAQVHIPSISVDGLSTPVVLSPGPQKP
The conditions noted are these: protein: recombinant; tags: N-terminal GST; dsDNA, one strand shown. A digest of the protocol: as §1

The next test has as its target T3, GABPA (Homo sapiens, UniProt Q06546 1-454).
T3 sequence: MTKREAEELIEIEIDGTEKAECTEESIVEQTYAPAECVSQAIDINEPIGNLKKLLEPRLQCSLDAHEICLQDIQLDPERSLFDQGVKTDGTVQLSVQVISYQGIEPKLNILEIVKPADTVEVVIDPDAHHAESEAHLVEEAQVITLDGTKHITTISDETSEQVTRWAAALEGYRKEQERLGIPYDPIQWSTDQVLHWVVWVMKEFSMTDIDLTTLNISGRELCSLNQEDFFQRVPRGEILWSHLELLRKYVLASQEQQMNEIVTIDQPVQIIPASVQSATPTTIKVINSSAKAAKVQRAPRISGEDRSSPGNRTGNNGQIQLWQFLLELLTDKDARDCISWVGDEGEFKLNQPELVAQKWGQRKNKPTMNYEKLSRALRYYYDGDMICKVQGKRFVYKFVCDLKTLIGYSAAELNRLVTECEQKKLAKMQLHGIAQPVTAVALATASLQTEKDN
The conditions noted are these: protein: recombinant; tags: N-terminal GST; dsDNA, one strand shown. A digest of the protocol: as §1

The next test deals with T4, ERG (Homo sapiens, UniProt P11308 1-479).
T4 sequence: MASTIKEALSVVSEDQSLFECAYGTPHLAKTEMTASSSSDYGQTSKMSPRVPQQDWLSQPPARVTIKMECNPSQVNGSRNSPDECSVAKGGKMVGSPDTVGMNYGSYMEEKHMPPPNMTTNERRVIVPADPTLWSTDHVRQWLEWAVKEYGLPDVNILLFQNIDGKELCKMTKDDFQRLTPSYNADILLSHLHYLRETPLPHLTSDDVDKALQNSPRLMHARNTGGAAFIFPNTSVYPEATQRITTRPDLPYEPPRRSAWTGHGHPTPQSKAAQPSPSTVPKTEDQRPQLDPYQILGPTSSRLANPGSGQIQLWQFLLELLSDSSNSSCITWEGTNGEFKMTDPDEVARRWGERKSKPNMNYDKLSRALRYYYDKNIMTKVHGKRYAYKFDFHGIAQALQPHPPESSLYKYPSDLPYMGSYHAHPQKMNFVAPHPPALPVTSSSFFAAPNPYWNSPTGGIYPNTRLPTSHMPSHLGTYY
The conditions noted are these: protein: recombinant; tags: N-terminal GST; dsDNA, one strand shown. Put shortly:
as §1

The next test addresses ELF1 (Homo sapiens, UniProt P32519 1-619). Particulars: protein: recombinant; tags: N-terminal GST; dsDNA, one strand shown. A digest of the protocol:
as §1

Another test deals with T5, EHF (Homo sapiens, UniProt Q9NZC4 1-300).
T5 sequence: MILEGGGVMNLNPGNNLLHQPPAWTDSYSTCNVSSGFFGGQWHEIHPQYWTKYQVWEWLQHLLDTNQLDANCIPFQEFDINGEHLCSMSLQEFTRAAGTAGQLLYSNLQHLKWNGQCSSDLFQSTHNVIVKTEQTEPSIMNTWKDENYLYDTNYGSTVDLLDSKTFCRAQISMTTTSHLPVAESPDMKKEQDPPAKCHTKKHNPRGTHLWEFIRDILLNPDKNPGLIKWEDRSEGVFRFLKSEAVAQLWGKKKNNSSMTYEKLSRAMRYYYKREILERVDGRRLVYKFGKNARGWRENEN
The conditions noted are these: protein: recombinant; tags: N-terminal GST; dsDNA, one strand shown. Put shortly:
as §1

Another test has as its target SPI1 (Homo sapiens, UniProt P17947 1-270). Particulars: protein: recombinant; tags: N-terminal GST; dsDNA, one strand shown. Put shortly:
as §1

Another test has as its target SPIB (Homo sapiens, UniProt Q01892 1-262). The conditions noted are these: protein: recombinant; tags: N-terminal GST; dsDNA, one strand shown. A digest of the protocol: as §1
The target in the next test is T6, ELK3 (Homo sapiens, UniProt P41970 1-407).
T6 sequence: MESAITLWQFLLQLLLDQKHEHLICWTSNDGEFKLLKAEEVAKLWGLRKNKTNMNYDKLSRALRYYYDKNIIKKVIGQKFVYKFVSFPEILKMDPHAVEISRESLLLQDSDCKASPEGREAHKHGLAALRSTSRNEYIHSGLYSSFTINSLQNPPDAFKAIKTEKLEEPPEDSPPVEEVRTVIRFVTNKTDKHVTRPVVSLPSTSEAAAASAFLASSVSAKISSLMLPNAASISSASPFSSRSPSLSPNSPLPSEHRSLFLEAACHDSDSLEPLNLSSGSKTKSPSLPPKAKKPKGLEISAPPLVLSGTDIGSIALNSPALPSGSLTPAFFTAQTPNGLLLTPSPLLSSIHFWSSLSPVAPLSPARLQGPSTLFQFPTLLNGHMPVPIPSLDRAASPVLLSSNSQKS
Particulars: protein: recombinant; tags: N-terminal GST; dsDNA, one strand shown. A digest of the protocol: as §1

The target of another test is T7, FEV (Homo sapiens, UniProt Q99581 1-238).
T7 sequence: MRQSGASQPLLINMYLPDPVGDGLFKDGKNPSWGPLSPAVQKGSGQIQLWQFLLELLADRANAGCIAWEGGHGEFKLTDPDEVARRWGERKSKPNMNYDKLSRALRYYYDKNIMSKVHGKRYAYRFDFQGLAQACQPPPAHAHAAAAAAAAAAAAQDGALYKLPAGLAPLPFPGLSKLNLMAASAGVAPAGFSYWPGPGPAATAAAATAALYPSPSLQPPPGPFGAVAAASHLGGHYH
Particulars: protein: recombinant; tags: N-terminal GST; dsDNA, one strand shown. Put shortly: as §1

The next test deals with ETV5 (Homo sapiens, UniProt P41161 1-510). The conditions noted are these: protein: recombinant; tags: N-terminal GST; dsDNA, one strand shown. Put shortly: as §1
Sequence of ETV5 (P41161 whole entry): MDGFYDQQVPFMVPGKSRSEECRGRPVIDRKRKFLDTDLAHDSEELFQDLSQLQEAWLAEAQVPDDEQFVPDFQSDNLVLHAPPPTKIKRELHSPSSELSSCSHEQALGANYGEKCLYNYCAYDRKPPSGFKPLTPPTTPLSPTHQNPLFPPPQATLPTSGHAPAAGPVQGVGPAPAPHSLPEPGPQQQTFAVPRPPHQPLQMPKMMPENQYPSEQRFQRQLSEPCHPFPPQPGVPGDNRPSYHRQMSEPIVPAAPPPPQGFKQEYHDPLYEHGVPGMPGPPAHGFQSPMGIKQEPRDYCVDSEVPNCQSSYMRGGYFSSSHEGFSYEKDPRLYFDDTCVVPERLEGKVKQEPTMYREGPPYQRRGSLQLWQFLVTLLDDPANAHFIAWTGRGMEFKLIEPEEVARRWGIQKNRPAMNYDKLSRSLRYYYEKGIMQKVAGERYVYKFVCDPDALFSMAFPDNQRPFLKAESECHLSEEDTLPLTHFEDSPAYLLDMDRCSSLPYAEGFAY
The next test concerns the target HSF1 (Homo sapiens, UniProt Q00613 1-529). Particulars: protein: recombinant; tags: N-terminal GST; chain copies: 3; dsDNA, one strand shown. A digest of the protocol:
as §1

A further test addresses T8, SPIC (Homo sapiens, UniProt Q8N5J4 1-248).
T8 sequence: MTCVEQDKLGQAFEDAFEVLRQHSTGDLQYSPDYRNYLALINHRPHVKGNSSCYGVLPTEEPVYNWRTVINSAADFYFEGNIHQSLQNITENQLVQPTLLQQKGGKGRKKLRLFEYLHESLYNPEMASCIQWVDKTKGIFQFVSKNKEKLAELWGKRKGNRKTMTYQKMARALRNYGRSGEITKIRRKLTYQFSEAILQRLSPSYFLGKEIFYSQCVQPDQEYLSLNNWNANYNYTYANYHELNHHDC
The conditions noted are these: protein: recombinant; tags: N-terminal GST; dsDNA, one strand shown. Put shortly:
as §1

The target of another test is ELF4 (Homo sapiens, UniProt Q99607 1-663). The conditions noted are these: protein: recombinant; tags: N-terminal GST; dsDNA, one strand shown. Put shortly:
as §1

A further test deals with T9, ELK4 (Homo sapiens, UniProt P28324-2 1-405).
T9 sequence: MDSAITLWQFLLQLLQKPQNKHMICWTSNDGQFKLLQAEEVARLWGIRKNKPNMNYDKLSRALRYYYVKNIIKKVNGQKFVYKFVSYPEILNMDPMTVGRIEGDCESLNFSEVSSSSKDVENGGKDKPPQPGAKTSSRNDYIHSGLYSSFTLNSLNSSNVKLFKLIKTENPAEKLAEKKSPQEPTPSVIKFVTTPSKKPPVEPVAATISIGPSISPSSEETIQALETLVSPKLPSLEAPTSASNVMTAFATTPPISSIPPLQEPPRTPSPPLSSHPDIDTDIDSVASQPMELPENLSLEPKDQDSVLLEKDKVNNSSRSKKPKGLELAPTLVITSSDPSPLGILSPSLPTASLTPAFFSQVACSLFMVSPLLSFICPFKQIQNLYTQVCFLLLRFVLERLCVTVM
Particulars: protein: recombinant; tags: N-terminal GST; dsDNA, one strand shown. Put shortly: as §1

The target in the next test is T10, ETV2 (Homo sapiens, UniProt O00321 1-342).
T10 sequence: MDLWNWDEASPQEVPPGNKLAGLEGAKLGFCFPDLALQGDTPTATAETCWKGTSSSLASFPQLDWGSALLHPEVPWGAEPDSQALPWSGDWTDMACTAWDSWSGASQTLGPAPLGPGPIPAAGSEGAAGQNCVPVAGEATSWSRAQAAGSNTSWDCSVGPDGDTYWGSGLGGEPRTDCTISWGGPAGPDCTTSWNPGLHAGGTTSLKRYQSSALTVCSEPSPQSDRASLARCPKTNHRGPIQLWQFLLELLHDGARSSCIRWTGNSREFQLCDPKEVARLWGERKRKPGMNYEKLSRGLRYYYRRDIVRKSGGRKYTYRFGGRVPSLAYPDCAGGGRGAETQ
Particulars: protein: recombinant; tags: N-terminal GST; dsDNA, one strand shown. Put shortly:
as §1

For a further test, the target named is T11, ELF3 (Homo sapiens, UniProt P78545 1-371).
T11 sequence: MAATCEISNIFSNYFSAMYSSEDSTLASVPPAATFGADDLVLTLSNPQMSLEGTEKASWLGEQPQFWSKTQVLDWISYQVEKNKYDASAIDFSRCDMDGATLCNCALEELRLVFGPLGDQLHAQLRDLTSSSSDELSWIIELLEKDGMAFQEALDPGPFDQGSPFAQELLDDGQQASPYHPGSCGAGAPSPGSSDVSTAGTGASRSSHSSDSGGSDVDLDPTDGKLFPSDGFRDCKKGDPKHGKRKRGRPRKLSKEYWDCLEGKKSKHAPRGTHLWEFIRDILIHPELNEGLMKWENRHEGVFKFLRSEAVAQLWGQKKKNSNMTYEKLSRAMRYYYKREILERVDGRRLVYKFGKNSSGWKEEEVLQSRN
The conditions noted are these: protein: recombinant; tags: N-terminal GST; dsDNA, one strand shown. A digest of the protocol:
as §1

The target in the next test is CRX (Homo sapiens, UniProt O43186 1-299). Particulars: protein: recombinant; tags: N-terminal GST; dsDNA, one strand shown. A digest of the protocol: as §1
Sequence of CRX (O43186 whole entry): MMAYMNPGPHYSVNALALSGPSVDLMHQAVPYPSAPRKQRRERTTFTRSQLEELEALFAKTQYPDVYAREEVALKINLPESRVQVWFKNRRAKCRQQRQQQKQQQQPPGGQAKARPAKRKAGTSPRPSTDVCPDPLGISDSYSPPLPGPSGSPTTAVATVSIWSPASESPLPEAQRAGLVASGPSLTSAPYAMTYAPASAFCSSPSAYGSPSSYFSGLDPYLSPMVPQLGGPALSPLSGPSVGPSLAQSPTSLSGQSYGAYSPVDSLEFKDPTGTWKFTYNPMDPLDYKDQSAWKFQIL
In another test the target is ETV1 (Homo sapiens, UniProt P50549 1-477). Particulars: protein: recombinant; tags: N-terminal GST; dsDNA, one strand shown. Put shortly:
as §1

Sequence of ETV1 (P50549 whole entry): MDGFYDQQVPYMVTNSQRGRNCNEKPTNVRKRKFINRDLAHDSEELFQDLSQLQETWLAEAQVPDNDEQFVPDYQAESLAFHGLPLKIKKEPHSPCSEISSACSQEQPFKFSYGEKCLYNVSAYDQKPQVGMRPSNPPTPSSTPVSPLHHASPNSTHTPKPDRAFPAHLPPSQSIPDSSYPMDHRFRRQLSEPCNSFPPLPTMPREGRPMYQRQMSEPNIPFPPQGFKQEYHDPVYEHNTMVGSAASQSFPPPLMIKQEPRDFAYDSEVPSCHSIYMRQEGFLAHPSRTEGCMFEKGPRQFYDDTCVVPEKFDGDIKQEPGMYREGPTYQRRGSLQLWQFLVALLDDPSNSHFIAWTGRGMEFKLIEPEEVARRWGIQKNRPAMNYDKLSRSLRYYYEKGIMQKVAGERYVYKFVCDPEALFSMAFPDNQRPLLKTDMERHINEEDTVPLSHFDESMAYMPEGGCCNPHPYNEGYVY
Sequence of ELF1 (P32519 whole entry): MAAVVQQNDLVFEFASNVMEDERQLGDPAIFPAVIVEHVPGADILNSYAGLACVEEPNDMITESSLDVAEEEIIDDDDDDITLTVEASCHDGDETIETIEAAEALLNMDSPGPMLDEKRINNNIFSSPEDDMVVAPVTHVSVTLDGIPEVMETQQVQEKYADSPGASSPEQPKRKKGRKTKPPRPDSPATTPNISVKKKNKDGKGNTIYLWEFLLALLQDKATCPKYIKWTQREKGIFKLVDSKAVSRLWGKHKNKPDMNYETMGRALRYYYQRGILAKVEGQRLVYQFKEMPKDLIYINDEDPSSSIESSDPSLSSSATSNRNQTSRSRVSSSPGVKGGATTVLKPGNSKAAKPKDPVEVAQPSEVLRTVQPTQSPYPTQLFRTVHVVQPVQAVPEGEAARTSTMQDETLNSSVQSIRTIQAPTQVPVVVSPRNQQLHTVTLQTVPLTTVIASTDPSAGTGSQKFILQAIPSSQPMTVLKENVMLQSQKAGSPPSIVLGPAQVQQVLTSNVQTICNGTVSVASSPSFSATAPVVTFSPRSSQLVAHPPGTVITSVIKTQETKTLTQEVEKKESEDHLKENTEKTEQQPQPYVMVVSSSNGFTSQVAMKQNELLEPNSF
Sequence of HSF1 (Q00613 whole entry): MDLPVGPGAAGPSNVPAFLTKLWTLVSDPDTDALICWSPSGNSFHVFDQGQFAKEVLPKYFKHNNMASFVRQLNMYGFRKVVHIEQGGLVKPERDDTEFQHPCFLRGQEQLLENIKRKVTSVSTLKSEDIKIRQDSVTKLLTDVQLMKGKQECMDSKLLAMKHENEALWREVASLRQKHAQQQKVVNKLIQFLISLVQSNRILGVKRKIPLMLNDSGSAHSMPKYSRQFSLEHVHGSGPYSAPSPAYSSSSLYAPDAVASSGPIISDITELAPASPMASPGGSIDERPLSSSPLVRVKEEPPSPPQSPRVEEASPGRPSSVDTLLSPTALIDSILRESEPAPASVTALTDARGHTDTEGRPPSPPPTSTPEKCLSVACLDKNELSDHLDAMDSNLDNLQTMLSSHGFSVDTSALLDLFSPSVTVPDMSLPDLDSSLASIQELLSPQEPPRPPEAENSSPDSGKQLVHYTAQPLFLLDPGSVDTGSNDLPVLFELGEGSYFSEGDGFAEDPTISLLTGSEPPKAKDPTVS
Sequence of SPIB (Q01892 whole entry): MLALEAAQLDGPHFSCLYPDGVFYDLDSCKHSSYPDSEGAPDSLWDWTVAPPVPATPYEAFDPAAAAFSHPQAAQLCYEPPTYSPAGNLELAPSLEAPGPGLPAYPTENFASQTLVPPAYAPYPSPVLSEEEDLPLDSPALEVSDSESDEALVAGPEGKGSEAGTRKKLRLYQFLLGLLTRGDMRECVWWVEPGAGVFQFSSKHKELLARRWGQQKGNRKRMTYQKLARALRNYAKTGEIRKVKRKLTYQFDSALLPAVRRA
Sequence of ELF4 (Q99607 whole entry): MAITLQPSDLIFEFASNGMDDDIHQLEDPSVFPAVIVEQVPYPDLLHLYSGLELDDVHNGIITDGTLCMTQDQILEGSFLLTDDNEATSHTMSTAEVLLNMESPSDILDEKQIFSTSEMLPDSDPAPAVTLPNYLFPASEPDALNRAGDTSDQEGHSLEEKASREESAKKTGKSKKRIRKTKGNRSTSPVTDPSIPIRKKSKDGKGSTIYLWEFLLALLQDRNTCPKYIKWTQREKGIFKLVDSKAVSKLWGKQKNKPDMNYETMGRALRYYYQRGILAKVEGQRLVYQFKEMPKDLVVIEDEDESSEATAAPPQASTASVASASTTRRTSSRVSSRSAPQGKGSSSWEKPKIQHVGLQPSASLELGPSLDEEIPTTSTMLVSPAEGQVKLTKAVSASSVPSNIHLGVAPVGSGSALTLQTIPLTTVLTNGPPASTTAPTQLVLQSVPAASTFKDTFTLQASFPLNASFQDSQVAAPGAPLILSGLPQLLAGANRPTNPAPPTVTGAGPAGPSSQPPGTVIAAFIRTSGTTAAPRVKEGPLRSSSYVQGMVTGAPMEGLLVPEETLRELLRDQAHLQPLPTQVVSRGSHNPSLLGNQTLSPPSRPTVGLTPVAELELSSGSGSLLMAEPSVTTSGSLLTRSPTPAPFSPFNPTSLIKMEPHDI

ATACTT: the binding signal with FLI1 is 1.57 fold enrichment (6-mer frequency, TF over GST control); with ELK1, 1.6 fold enrichment (6-mer frequency, TF over GST control); with GABPA it was 1.54 fold enrichment (6-mer frequency, TF over GST control); with ERG it was 1.68 fold enrichment (6-mer frequency, TF over GST control); with ELF1 it was 1.61 fold enrichment (6-mer frequency, TF over GST control); with EHF, 1.71 fold enrichment (6-mer frequency, TF over GST control). Besides, the binding signal with SPI1 was 1.67 fold enrichment (6-mer frequency, TF over GST control); with SPIB, 1.48 fold enrichment (6-mer frequency, TF over GST control); in the test with ELK3 it was 1.7 fold enrichment (6-mer frequency, TF over GST control); with FEV, 1.6 fold enrichment (6-mer frequency, TF over GST control); in the test with ETV5 it was 1.6 fold enrichment (6-mer frequency, TF over GST control); with HSF1, 1.34 fold enrichment (6-mer frequency, TF over GST control). Further, the binding signal with SPIC is 1.58 fold enrichment (6-mer frequency, TF over GST control); in the test with ELF4, 1.55 fold enrichment (6-mer frequency, TF over GST control); with ELK4, 1.55 fold enrichment (6-mer frequency, TF over GST control); in the test with ETV2, 1.53 fold enrichment (6-mer frequency, TF over GST control); with ELF3 it was 1.58 fold enrichment (6-mer frequency, TF over GST control); in the test with CRX, 1.71 fold enrichment (6-mer frequency, TF over GST control). In addition, the binding signal with ETV1 was 1.72 fold enrichment (6-mer frequency, TF over GST control).
